In PubChem BioAssay (NCI):
Where “and” joins values, the source holds several entries; their conditions need not be identical. Equal entries are not always repeated. The panel holds about 83,000 compounds, 20% with a hit somewhere; the sample as a whole holds those more often.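 Note: values are percent growth. 100 is the growth of untreated cells, values between 100 and 0 indicate rising inhibition; between -100 and 0 indicates cell death.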 Calls of active or inactive are those of the source. How the source made its calls: active means growth percent below 10; inactive means the rest.

Tests used:
Assay in all cases: NCI-60 one-dose screen, 48 h (100 = growth as untreated, 0 = no growth, -100 = all killed)
Settings in all cases: 10 µM unless noted
HCT-15 colon = tested on: HCT-15 colon
HT29 colon = tested on: HT29 colon
SNB-75 CNS = tested on: SNB-75 CNS
SNB-19 CNS = tested on: SNB-19 CNS
U251 CNS = tested on: U251 CNS
PC-3 prostate = tested on: PC-3 prostate
SK-MEL-5 melanoma = tested on: SK-MEL-5 melanoma
UACC-62 melanoma = tested on: UACC-62 melanoma
LOX IMVI melanoma = tested on: LOX IMVI melanoma
SK-MEL-28 melanoma = tested on: SK-MEL-28 melanoma

COc1cc2nc3cc([N+](=O)[O-])ccc3c(NCCNCC(C)(C)O)c2cc1OC
growth (HCT-15 colon): 17% (inactive) | growth (HT29 colon): -11.7% (active) | growth (SNB-75 CNS): -55.7% (active) | growth (SNB-19 CNS): -10.5% (active) | growth (U251 CNS): -23.6% (active) | growth (PC-3 prostate): -35.6% (active) | growth (SK-MEL-5 melanoma): -71.3% (active) | growth (UACC-62 melanoma): -48.6% (active) | growth (LOX IMVI melanoma): -40.9% (active) | growth (SK-MEL-28 melanoma): -25.7% (active)

O=C(Cc1ccc(F)cc1)c1ccccc1
growth (HCT-15 colon): 108% (inactive) | growth (HT29 colon): 109% (inactive) | growth (SNB-75 CNS): 100% (inactive) | growth (SNB-19 CNS): 109% (inactive) | growth (U251 CNS): 106% (inactive) | growth (PC-3 prostate): 91.4% (inactive) | growth (SK-MEL-5 melanoma): 110% (inactive) | growth (UACC-62 melanoma): 106% (inactive) | growth (LOX IMVI melanoma): 102% (inactive) | growth (SK-MEL-28 melanoma): 114% (inactive)

COc1cc(C(=O)c2ccccc2C(=O)O)c(OC)c2c1CCCC2
growth (HCT-15 colon): 93.4% (inactive) and 104% (inactive) | growth (HT29 colon): 105% (inactive) and 98.2% (inactive) | growth (SNB-75 CNS): 94.1% (inactive) and 87.4% (inactive) | growth (SNB-19 CNS): 94.6% (inactive) and 102% (inactive) | growth (U251 CNS): 97% (inactive) and 100% (inactive) | growth (PC-3 prostate): 93.3% (inactive) and 103% (inactive) | growth (SK-MEL-5 melanoma): 96.6% (inactive) and 97.5% (inactive) | growth (UACC-62 melanoma): 96.1% (inactive) and 101% (inactive) | growth (LOX IMVI melanoma): 94.3% (inactive) and 94.1% (inactive) | growth (SK-MEL-28 melanoma): 102% (inactive) and 113% (inactive)

O=C(/C=C/c1cccs1)Nc1ncc(Cc2ccc(Cl)c(Cl)c2)s1
growth (HCT-15 colon): 28.9% (inactive) | growth (HT29 colon): 24.2% (inactive) | growth (SNB-75 CNS): 64% (inactive) | growth (SNB-19 CNS): 71.1% (inactive) | growth (U251 CNS): 59% (inactive) | growth (PC-3 prostate): 77.6% (inactive) | growth (SK-MEL-5 melanoma): 41.6% (inactive) | growth (UACC-62 melanoma): 17.6% (inactive) | growth (LOX IMVI melanoma): 23.3% (inactive) | growth (SK-MEL-28 melanoma): 63.6% (inactive)

O=C(c1ccc(Nc2nccc(NCCCNc3ccnc4cc(Cl)ccc34)n2)cc1)N1CCCCC1
growth (HCT-15 colon): 92.2% (inactive) | growth (HT29 colon): 19.7% (inactive) | growth (SNB-75 CNS): 90.5% (inactive) | growth (SNB-19 CNS): 35% (inactive) | growth (U251 CNS): 23% (inactive) | growth (PC-3 prostate): 36.5% (inactive) | growth (SK-MEL-5 melanoma): 43.7% (inactive) | growth (UACC-62 melanoma): 21.4% (inactive) | growth (LOX IMVI melanoma): -14.3% (active) | growth (SK-MEL-28 melanoma): 71.8% (inactive)

COc1ccc(-c2nnc3n(C)c(=O)c4ccccc4n23)cc1O
growth (HCT-15 colon): 22.9% (inactive) | growth (HT29 colon): 18.8% (inactive) | growth (SNB-75 CNS): 9.51% (active) | growth (SNB-19 CNS): 24.3% (inactive) | growth (U251 CNS): 15.1% (inactive) | growth (PC-3 prostate): 17.9% (inactive) | growth (SK-MEL-5 melanoma): 19% (inactive) | growth (UACC-62 melanoma): 14.2% (inactive) | growth (LOX IMVI melanoma): 39.1% (inactive) | growth (SK-MEL-28 melanoma): 50.9% (inactive)

O=C(Nc1ccc(F)cc1)c1cc2cc(Nc3nc(-c4ccccc4)nc4ccccc34)ccc2oc1=O
growth (HCT-15 colon): 112% (inactive) | growth (HT29 colon): 98.4% (inactive) | growth (SNB-75 CNS): 102% (inactive) | growth (SNB-19 CNS): 109% (inactive) | growth (U251 CNS): 97.4% (inactive) | growth (PC-3 prostate): 99.4% (inactive) | growth (SK-MEL-5 melanoma): 105% (inactive) | growth (UACC-62 melanoma): 102% (inactive) | growth (LOX IMVI melanoma): 93.5% (inactive) | growth (SK-MEL-28 melanoma): 111% (inactive)

COc1cc(Nc2nc3ccccc3cc2C(=O)Nc2ccc(F)c(F)c2)cc(OC)c1OC
growth (HCT-15 colon): 13.5% (inactive) | growth (HT29 colon): 28.5% (inactive) | growth (SNB-75 CNS): 45.4% (inactive) | growth (SNB-19 CNS): 25.3% (inactive) | growth (U251 CNS): 19.1% (inactive) | growth (PC-3 prostate): 10.7% (inactive) | growth (SK-MEL-5 melanoma): 13.8% (inactive) | growth (UACC-62 melanoma): 12.9% (inactive) | growth (LOX IMVI melanoma): 17.6% (inactive) | growth (SK-MEL-28 melanoma): 35.7% (inactive)

Cc1ccc(NC(=O)N/C(N)=N/c2nc(=O)c3ccccc3s2)cc1
growth (HCT-15 colon): 104% (inactive) | growth (HT29 colon): 103% (inactive) | growth (SNB-75 CNS): 83.1% (inactive) | growth (SNB-19 CNS): 93% (inactive) | growth (U251 CNS): 99.7% (inactive) | growth (PC-3 prostate): 101% (inactive) | growth (SK-MEL-5 melanoma): 93.4% (inactive) | growth (UACC-62 melanoma): 83% (inactive) | growth (LOX IMVI melanoma): 104% (inactive) | growth (SK-MEL-28 melanoma): 102% (inactive)

CCOC(=O)C(=Cc1ccc(C#N)cc1)C(=O)OCC
growth (HCT-15 colon): -21% (active) | growth (HT29 colon): -39.7% (active) | growth (SNB-75 CNS): 42.9% (inactive) | growth (SNB-19 CNS): 65.2% (inactive) | growth (U251 CNS): 50.3% (inactive) | growth (PC-3 prostate): 33.3% (inactive) | growth (SK-MEL-5 melanoma): 59.6% (inactive) | growth (UACC-62 melanoma): 10.6% (inactive) | growth (LOX IMVI melanoma): -54.9% (active) | growth (SK-MEL-28 melanoma): -17.7% (active)

Cn1cc(-c2nonc2-c2cn(C)c3ccc(Br)cc23)c2ccccc21
growth (HCT-15 colon): 26.1% (inactive) | growth (HT29 colon): 9.17% (active) | growth (SNB-75 CNS): -0.37% (active) | growth (SNB-19 CNS): 27.6% (inactive) | growth (U251 CNS): 23.3% (inactive) | growth (PC-3 prostate): 32% (inactive) | growth (SK-MEL-5 melanoma): 37.2% (inactive) | growth (UACC-62 melanoma): 21.8% (inactive) | growth (LOX IMVI melanoma): 31.2% (inactive) | growth (SK-MEL-28 melanoma): 55.9% (inactive)

COc1ccc(-c2c[nH]c(C(=O)O)c2-c2cc(OC)c(OC)c(OC)c2)cc1
growth (HCT-15 colon): 31.7% (inactive) | growth (HT29 colon): 14.7% (inactive) | growth (SNB-75 CNS): -15.5% (active) | growth (SNB-19 CNS): 41.3% (inactive) | growth (U251 CNS): 49.5% (inactive) | growth (PC-3 prostate): 32.8% (inactive) | growth (SK-MEL-5 melanoma): 19.2% (inactive) | growth (UACC-62 melanoma): 37.7% (inactive) | growth (LOX IMVI melanoma): 47.2% (inactive) | growth (SK-MEL-28 melanoma): 61.7% (inactive)

N#C/C(=C\c1ccc(Br)cc1)n1nnc2c(F)cccc21
growth (HCT-15 colon): 1.57% (active) | growth (HT29 colon): -0.198% (active) | growth (SNB-75 CNS): 18.8% (inactive) | growth (SNB-19 CNS): 15% (inactive) | growth (U251 CNS): -19.5% (active) | growth (PC-3 prostate): 4.26% (active) | growth (SK-MEL-5 melanoma): -12.1% (active) | growth (UACC-62 melanoma): -37.5% (active) | growth (LOX IMVI melanoma): -69.1% (active) | growth (SK-MEL-28 melanoma): -3.74% (active)

CCOC(=O)N(O)c1ccc(/C=C/c2ccccc2)cc1
growth (HCT-15 colon): 69.8% (inactive) and 72.3% (inactive) | growth (HT29 colon): 66.8% (inactive) and 53.7% (inactive) | growth (SNB-75 CNS): 93.6% (inactive) and 96.4% (inactive) | growth (SNB-19 CNS): 91.2% (inactive) and 74.5% (inactive) | growth (U251 CNS): 54.6% (inactive) and 58.1% (inactive) | growth (PC-3 prostate): 55% (inactive) and 67.5% (inactive) | growth (SK-MEL-5 melanoma): 66.2% (inactive) and 57.1% (inactive) | growth (UACC-62 melanoma): 29.4% (inactive) and -29.2% (active) | growth (LOX IMVI melanoma): 60.2% (inactive) and 58.5% (inactive) | growth (SK-MEL-28 melanoma): 103% (inactive) and 108% (inactive)

Cc1cc2nc(C(Cl)Cl)nc(-c3ccc(Cl)cc3)n2n1
growth (HCT-15 colon): -20.4% (active) | growth (HT29 colon): 2.12% (active) | growth (SNB-75 CNS): -22.7% (active) | growth (SNB-19 CNS): 12.6% (inactive) | growth (U251 CNS): 4.15% (active) | growth (PC-3 prostate): 16.1% (inactive) | growth (SK-MEL-5 melanoma): 41.2% (inactive) | growth (UACC-62 melanoma): 48.5% (inactive) | growth (LOX IMVI melanoma): 48.4% (inactive) | growth (SK-MEL-28 melanoma): 18.5% (inactive)

FC(F)(F)Sc1ccc(/C=C/c2cc(/C=C/c3ccc(SC(F)(F)F)cc3)n(-c3ccccc3)n2)cc1
growth (HCT-15 colon): 100% (inactive) | growth (HT29 colon): 95.3% (inactive) | growth (SNB-75 CNS): 82% (inactive) | growth (SNB-19 CNS): 92.6% (inactive) | growth (U251 CNS): 90.4% (inactive) | growth (PC-3 prostate): 84.2% (inactive) | growth (SK-MEL-5 melanoma): 98.3% (inactive) | growth (UACC-62 melanoma): 84.5% (inactive) | growth (LOX IMVI melanoma): 97.1% (inactive) | growth (SK-MEL-28 melanoma): 109% (inactive)

COc1cc(-c2nn(-c3cccc(NC(=O)CCN4CCN(C)CC4)c3)cc2-c2ccncc2)ccc1Cl
growth (HCT-15 colon): 21.2% (inactive) | growth (HT29 colon): -17.4% (active) | growth (SNB-75 CNS): -5.41% (active) | growth (SNB-19 CNS): 44% (inactive) | growth (U251 CNS): 21.5% (inactive) | growth (PC-3 prostate): 14% (inactive) | growth (SK-MEL-5 melanoma): 8.48% (active) | growth (UACC-62 melanoma): 28.2% (inactive) | growth (LOX IMVI melanoma): -16% (active) | growth (SK-MEL-28 melanoma): 16.9% (inactive)
